Experiment in all cases: NCI-60 one-dose screen, 48 h (100 = growth as untreated, 0 = no growth, -100 = all killed)
One test has as its system SK-MEL-2 melanoma. Particulars: 10 µM.
The test system of another test is EKVX NSCLC. Particulars: 10 µM unless noted.
In a further test the test system is SN12C renal. The settings on record: 10 µM unless noted.
The subject of the next test is UO-31 renal. The settings on record: 10 µM unless noted.
In the next test the test system is TK-10 renal. The settings on record: 10 µM unless noted.
In the next test the test system is ACHN renal. The settings on record: 10 µM unless noted.
The subject of the next test is CAKI-1 renal. Particulars: 10 µM unless noted.
The subject of a further test is A498 renal. The settings on record: 10 µM unless noted.
The next test relates to CCRF-CEM leukemia. Particulars: 10 µM unless noted.
Another test relates to MOLT-4 leukemia. The settings on record: 10 µM unless noted.
The next test deals with SR leukemia. Particulars: 10 µM unless noted.
The subject of a further test is RPMI-8226 leukemia. Particulars: 10 µM unless noted.
Another test deals with OVCAR-8 ovarian. Particulars: 10 µM unless noted.
For another test, the system named is OVCAR-5 ovarian. Particulars: 10 µM unless noted.
Another test deals with OVCAR-4 ovarian. The settings on record: 10 µM unless noted.
Another test relates to SK-OV-3 ovarian. The settings on record: 10 µM unless noted.
The subject of another test is IGROV1 ovarian. Particulars: 10 µM unless noted.
The next test has as its system OVCAR-3 ovarian. The settings on record: 10 µM unless noted.
The test system of the next test is HS 578T breast. The settings on record: 10 µM.
Another test relates to NCI/ADR-RES ovarian. The settings on record: 10 µM unless noted.

Compounds without any hit were thinned out: in the full panel of roughly 83,000, 20% have a hit.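 Values shown are percent growth following 48 h exposure of cells in 96-well plates to a single concentration of compound; below 10 was considered active.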 Values without a mark were called inactive. Calls of active or inactive are those of the source.

In the case of `CC(C)(C)CC(C)(C)Nc1c(-c2c(O)c3ccccc3oc2=O)nc2c(Cl)cc(C(F)(F)F)cn12`, the growth in the test on SK-MEL-2 melanoma is 102%; in the test on EKVX NSCLC, 97.3%; in the test with SN12C renal it was 91.6%; with UO-31 renal, 70.7%; with TK-10 renal, 96.4%; with ACHN renal it was 97.3%. The growth in the test with CAKI-1 renal was 87.6%; in the test with A498 renal it was 62%; with CCRF-CEM leukemia, 89.1%; with MOLT-4 leukemia, 82.6%; with SR leukemia, 104%; in the test on RPMI-8226 leukemia, 99.2%. Besides, the growth in the test with OVCAR-8 ovarian is 102%; in the test with OVCAR-5 ovarian, 109%; in the test on OVCAR-4 ovarian it was 100%; in the test on SK-OV-3 ovarian, 93%; in the test on IGROV1 ovarian, 90.4%; with OVCAR-3 ovarian it was 112%. The growth in the test with HS 578T breast is 103%; with NCI/ADR-RES ovarian, 108%.
For the compound `COc1ccc2c(CCc3ccc(Cl)cc3)c3[n+](cc2c1OC)CCc1cc2c(cc1-3)OCO2`, the growth with SK-MEL-2 melanoma is 36.7%; with EKVX NSCLC, 69.9%; with SN12C renal, 21.9%; in the test on UO-31 renal it was 91.4%; in the test with TK-10 renal it was 67.9%; in the test with ACHN renal it was 94.6%. Moreover, the growth with CAKI-1 renal is 99.2%; in the test with CCRF-CEM leukemia it was 64.7%; in the test on MOLT-4 leukemia, 72.6%; in the test with SR leukemia, 33.8%; in the test on RPMI-8226 leukemia it was 20.7%; with OVCAR-8 ovarian, 51%. For the same compound, the growth in the test with OVCAR-5 ovarian was 86.2%; in the test on OVCAR-4 ovarian, 24.4%; in the test with SK-OV-3 ovarian, 75.2%; in the test with IGROV1 ovarian, 40.8%; in the test with OVCAR-3 ovarian it was 44.2%; with HS 578T breast, 79.6%.
As for `COc1ccc2c(c1OC)C(=O)O[C@@H]2[C@H]1c2c(c(C#CC#Cc3ccc(F)c(F)c3)c3c(c2OC)OCO3)CCN1C`, the growth in the test with SK-MEL-2 melanoma is 91.8%; in the test on EKVX NSCLC, 90.3%; in the test on SN12C renal, 100%; in the test on UO-31 renal, 70.5%; in the test with TK-10 renal, 95.3%; in the test on ACHN renal it was 95%. The growth in the test with CAKI-1 renal is 86.6%; with CCRF-CEM leukemia, 101%; with MOLT-4 leukemia, 89%; in the test with SR leukemia it was 60.2%; in the test on RPMI-8226 leukemia it was 67.3%; in the test with OVCAR-8 ovarian, 87.9%. Further, the growth in the test with OVCAR-5 ovarian was 96.5%; with OVCAR-4 ovarian, 99.9%; with SK-OV-3 ovarian, 76%; in the test with IGROV1 ovarian it was 90.1%; with OVCAR-3 ovarian it was 104%; in the test with HS 578T breast it was 101%. For the same compound, in the test with NCI/ADR-RES ovarian, the growth was 89.3%.
Consider `O=C1/C(=C\c2cccc(OCCCCCOc3ccc(Cl)cc3)c2)N=C2SCCCN12`, for which the growth was 41.2% in the test on SK-MEL-2 melanoma; 37.2% in the test on EKVX NSCLC; 77.6% in the test on SN12C renal; 39.4% in the test on UO-31 renal; 56.7% with TK-10 renal; 49.3% with ACHN renal. The growth in the test on CAKI-1 renal is 52.7%; in the test on A498 renal, 39.6%; in the test with CCRF-CEM leukemia, 55.9%; in the test with MOLT-4 leukemia it was 36.7%; with SR leukemia, 92.1%; in the test with RPMI-8226 leukemia, 40.9%. Further, the growth is 53% with OVCAR-8 ovarian; 85.3% in the test on OVCAR-5 ovarian; 31.3% in the test on OVCAR-4 ovarian; 93.8% in the test on SK-OV-3 ovarian; 86.9% with IGROV1 ovarian; 59.3% with OVCAR-3 ovarian. Besides, the growth is 87% with HS 578T breast and 45.4% with NCI/ADR-RES ovarian.
With `CCc1nc2cc(/C=C/C(=O)NO)ccc2c(=O)n1CCc1ccc(OC)cc1`, the growth is 47.4% in the test on SK-MEL-2 melanoma; 40.8% in the test on EKVX NSCLC; 24.9% in the test with SN12C renal; 20.6% in the test on UO-31 renal; 2.16% (active) in the test on TK-10 renal; 9.54% (active) in the test on ACHN renal. Also, the growth is 13.4% in the test with CAKI-1 renal; 10.2% in the test with CCRF-CEM leukemia; 5.41% (active) in the test with MOLT-4 leukemia; 14.3% in the test on SR leukemia; 10.3% in the test on RPMI-8226 leukemia; 15.3% in the test with OVCAR-8 ovarian. For the same compound, the growth with OVCAR-5 ovarian is 24.2%; in the test with OVCAR-4 ovarian it was 39.1%; in the test on SK-OV-3 ovarian, 6.67% (active); in the test with IGROV1 ovarian it was 40.9%; with OVCAR-3 ovarian it was -1.22% (active); with HS 578T breast, 41.8%. Further, the growth with NCI/ADR-RES ovarian was 9.39% (active).
Consider `CCOC(=O)C1=C(C)N=C2Sc3cc(OC(F)(F)F)ccc3N2[C@H]1c1ccccn1`, for which the growth in the test on SK-MEL-2 melanoma is 43.6%; with EKVX NSCLC it was 26.8%; in the test on SN12C renal, 47.4%; in the test on UO-31 renal it was 33.1%; in the test with TK-10 renal, 51.1%; in the test on ACHN renal, 32.8%. Also, the growth is 27.9% with CAKI-1 renal; 43.3% with CCRF-CEM leukemia; 29.5% with MOLT-4 leukemia; 26.2% in the test with SR leukemia; 33.6% in the test on RPMI-8226 leukemia; 38% in the test on OVCAR-8 ovarian. Further, the growth in the test on OVCAR-5 ovarian is 65%; in the test on OVCAR-4 ovarian, 28.3%; with SK-OV-3 ovarian, 39.9%; in the test on IGROV1 ovarian it was 39.8%; with OVCAR-3 ovarian, 51.5%; in the test on HS 578T breast, 63.5%. The growth with NCI/ADR-RES ovarian is 38.2%.
Take `CCCCCCCC(=O)SCC/C=C/[C@@H]1CC(=O)NCc2cccc(n2)C2=N[C@@](C)(CS2)C(=O)N[C@@H](C(C)C)C(=O)N1`: the growth with SK-MEL-2 melanoma was 18.1%; with EKVX NSCLC, 51.3%; in the test with SN12C renal, 55.7%; in the test on UO-31 renal it was 50.8%; in the test with TK-10 renal it was 12%; in the test on ACHN renal it was 59.6%. Moreover, the growth with CAKI-1 renal was 82.3%; with CCRF-CEM leukemia it was 44.9%; in the test with MOLT-4 leukemia, 17.5%; in the test with SR leukemia it was 18.9%; with RPMI-8226 leukemia, 17.1%; in the test on OVCAR-8 ovarian, 32.1%. The growth was 25.5% in the test with OVCAR-5 ovarian; 34.4% in the test with OVCAR-4 ovarian; 10.3% with SK-OV-3 ovarian; 26% in the test with IGROV1 ovarian; 22% in the test with OVCAR-3 ovarian; 26.2% in the test on HS 578T breast. For the same compound, in the test with NCI/ADR-RES ovarian, the growth is 86.7%.
Regarding `COc1ccc2c(CCCCC(c3ccccc3)c3ccccc3)c3[n+](cc2c1OC)CCc1cc2c(cc1-3)OCO2`, the growth with SK-MEL-2 melanoma is -70.4% (active); in the test on EKVX NSCLC, -31.8% (active); in the test on SN12C renal, -77.7% (active); in the test on UO-31 renal it was -42.1% (active); in the test on TK-10 renal, -51% (active); in the test on ACHN renal, -19.1% (active). The growth was 16.6% in the test with CAKI-1 renal; 5.53% (active) in the test on CCRF-CEM leukemia; -20.7% (active) in the test with MOLT-4 leukemia; -35.8% (active) in the test with SR leukemia; -33% (active) in the test on RPMI-8226 leukemia; -54.8% (active) with OVCAR-8 ovarian. Moreover, the growth is -13.4% (active) in the test on OVCAR-5 ovarian; -80.2% (active) with OVCAR-4 ovarian; -9.34% (active) in the test with SK-OV-3 ovarian; -52.1% (active) in the test with IGROV1 ovarian; -89.6% (active) in the test on OVCAR-3 ovarian; -20.1% (active) in the test with HS 578T breast. The growth in the test on NCI/ADR-RES ovarian is 68.5%.

These data come from PubChem BioAssay (NCI).
